Reference: PubChem BioAssay
Where “and” joins values, the source holds several entries; their conditions need not be identical. Equal entries are not always repeated. Calls of active or inactive are those of the source. Rule as the data show it, unless noted: active = inhibition above about 80%; inactive = the rest.

Experiments:
[1] = UWB1.289 ovarian carcinoma cell growth inhibition, synergistic combos for chromothripsis tumors, BGB or cisplatin combos (AID 1671456); details: UWB1.289 ovarian carcinoma cells, stronger effect = higher value;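 also: cells exposed to compound for four days; 0% = vehicle DMSO and 100% = killing by high DMSO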
[2] = LFS_MB_2R medulloblastoma cell growth inhibition, synergistic combos for chromothripsis tumors, cisplatin combos (AID 1671457); details: LFS_MB_2R medulloblastoma cells, stronger effect = higher value;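 also: cells exposed to compound for four days before readout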
[3] = MDA-MB-436 breast carcinoma cell growth inhibition, synergistic combos for chromothripsis tumors, BGB or cisplatin combos (AID 1671458; call rule not given here;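 also: cells exposed for 96 hours; 0% = vehicle DMSO and 100% = killing by high DMSO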); details: MDA-MB-436 breast carcinoma growth inhibition, drug combinations, stronger effect = higher value
[4] = UWB1.289_BRCA1 ovarian cancer growth, cell-based, BGB or cisplatin combinations (AID 1671459); details: UWB1.289 BRCA1 ovarian carcinoma, drug combinations, stronger effect = higher value
[5] = human astrocyte viability loss, single and combined drugs, cytotoxicity control for chromothriptic childhood tumor combination screen, cell-based, BGB or cisplatin IC20 combos (AID 1671460); details: Human astrocytes, drug combinations, stronger effect = higher value;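 also: cells exposed to compounds for 96 hours before viability readout; 0% = vehicle and 100% = killing control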
[6] = growth inhibition of BT084 medulloblastoma cells, cell-based, ICGC_MB145, cisplatin and BGB IC40 combos (AID 1671461); details: drug combinations, stronger effect = higher value;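 also: cells exposed to drugs for 96 hours; 0% = vehicle DMSO and 100% = high DMSO full killing control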
[7] = growth inhibition of RCMB18 medulloblastoma cells, cell-based, cisplatin and BGB IC40 combos (AID 1671462); details: stronger effect = higher value;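 also: cells exposed to compound for four days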
[8] = growth inhibition of CRL1545 osteosarcoma cells, cell-based, cisplatin and BGB IC20 combos (AID 1671464); details: stronger effect = higher value;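 also: cells exposed to compound for 96 hours before readout; 0% = vehicle DMSO and 100% = high DMSO killing control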
F380Y = experiment: modulators of BK channel variants, profiling panel, selectivity assay, cell-based, U2OS BacMam, thallium flux, beta subunits (AID 1259406;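 active = thallium flux through the channel raised or lowered by more than 3 SD from vehicle-only wells, actives on both sides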;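 also: initial slope of Thallos dye fluorescence rise after thallium is added; log ratio against the mean of 0.3% DMSO vehicle wells on the same plate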); details: at 30 µM
F380Y/beta2Delta = experiment: as above; details: at 30 µM
[9] = biological target: Calcium-activated potassium channel subunit alpha-1 (Homo sapiens) + Leucine-rich repeat-containing protein 26 (Homo sapiens) (UniProt Q12791+Q2I0M4); experiment: as above; details: F380Y/Slo1WT/gamma1, at 30 µM
R275C = experiment: as above; details: at 30 µM
R275C/beta1 = experiment: as above; details: at 30 µM
R275C/beta2Delta = experiment: as above; details: at 30 µM
[10] = measured here: combination with cisplatin, at 0.5 µM

Chain of Calcium-activated potassium channel subunit alpha-1 (Homo sapiens) + Leucine-rich repeat-containing protein 26 (Homo sapiens) (Q2I0M4 whole entry, looked up, one chain of several): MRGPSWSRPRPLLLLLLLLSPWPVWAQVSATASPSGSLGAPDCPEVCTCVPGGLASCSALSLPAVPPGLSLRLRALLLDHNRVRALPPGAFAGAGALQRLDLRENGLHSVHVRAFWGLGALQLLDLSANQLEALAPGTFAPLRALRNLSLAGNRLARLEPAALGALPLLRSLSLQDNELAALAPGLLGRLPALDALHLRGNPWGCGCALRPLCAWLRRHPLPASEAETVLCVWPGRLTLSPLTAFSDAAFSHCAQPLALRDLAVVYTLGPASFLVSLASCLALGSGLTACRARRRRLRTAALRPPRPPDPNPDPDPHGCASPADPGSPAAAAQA

CC1CCc2cc(F)cc3c(=O)c(C(=O)O)cn1c23 (stereo not drawn)
inhibition ([1]; at 0.5 µM): 2.76% (inactive) and 0.5% (inactive) | inhibition ([1]; measured here: inhibition with BGB combination, at 0.05 µM): -16.2% and 1.75% | inhibition ([1]; measured here: inhibition with cisplatin combination, at 0.05 µM): -12.2% and 4% | inhibition ([2]; at 0.5 µM): -19.5% (inactive) and -4.64% (inactive) | inhibition [2, 10]: -15.1% and -2.74% | inhibition ([2]; measured here: combination with cisplatin, at 5 µM): -12% and -9.68% | inhibition ([3]; at 0.5 µM): -12.1% (inactive) and -0.02% (inactive) | inhibition ([3]; measured here: BGB combination, at 0.5 µM): -17.3% and -1.89% | inhibition ([3]; measured here: BGB combination, at 5 µM): -23.6% and -8.65% | inhibition ([3]; measured here: cisplatin combination, at 0.5 µM): -18.1% and 1.92% | inhibition ([3]; measured here: cisplatin combination, at 5 µM): -8.63% and -4.96% | inhibition ([4]; BGB combination, concentration series, at 5 µM): 7.3% and -2.65% | inhibition ([4]; at 0.5 µM): 0.71% (inactive) and -0.93% (inactive) | inhibition ([4]; cisplatin combination, concentration series, at 5 µM): 1.53% and -5.02% | inhibition ([5]; at 0.5 µM): 7.24% (inactive) and 2.53% (inactive) | inhibition ([5]; measured here: combo with BGB IC20, at 0.5 µM): 6.98% and 4.66% | inhibition ([5]; measured here: combo with cisplatin IC20, at 0.5 µM): 1.25% and 9.82% | inhibition ([6]; at 0.5 µM): -21.2% (inactive) and 2.68% (inactive) | inhibition ([6]; cisplatin combination, at 0.5 µM): -37.8% and -1.29% | inhibition ([6]; cisplatin combination, at 5 µM): -84.9% and -4.5% | inhibition ([6]; measured here: BGB IC40 combination 0.05 uM, at 0.05 µM): 25.8% and 24.3% | inhibition ([6]; single agent, at 5 µM): -17% and 4.9% | inhibition ([7]; at 0.5 µM): -15.1% (inactive) and 7.22% (inactive) | inhibition ([7]; cisplatin combo, at 5 µM): -26.9% and 25% | inhibition ([7]; measured here: BGB IC40 combination, at 0.05 µM): -11.2% and -0.956% | inhibition [7, 10]: -23.8% and 30.6% | inhibition ([7]; single agent, at 5 µM): -29.1% and -22.6% | inhibition ([8]; at 0.5 µM): -14.4% (inactive) and -0.92% (inactive) | inhibition ([8]; measured here: with BGB IC20 combination, at 0.5 µM): 1.08% and -21.3% | inhibition ([8]; measured here: with cisplatin IC20 combination, at 0.5 µM): -22.2% and 9.24% | inhibition ([8]; single agent, at 0.05 µM): 22.2% and 18.9% | inhibition ([8]; single agent, at 5 µM): 6.9% and 9.8%

C#C[C@]1(O)CC[C@H]2[C@@H]3CCc4cc(O)ccc4[C@H]3CC[C@@]21C
log fold change Tl+ flux (F380Y): 0.0259 (inactive) | log fold change Tl+ flux (F380Y/beta2Delta): -0.0272 (inactive) | log fold change Tl+ flux [9]: 0.0947 (active) | log fold change Tl+ flux (R275C): -0.0326 (inactive) | log fold change Tl+ flux (R275C/beta1): 0.0956 (inactive) | log fold change Tl+ flux (R275C/beta2Delta): 0.155 (active)
